According to article PMC5540273 (PLoS ONE, 2017):

Each molecule was assayed on T1, LOK. Settings: concentration: 1 μM,replicates: in singlicate; n = 1.
T1 construct: gene STK10
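Note: KINOMEscan kinase panel screen.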

Row | Structure (SMILES) | %Inh
1 | Cn1ccc2ncnc(Oc3ccc(NC(=O)Nc4cc(C(C)(C)C)on4)c(Cl)c3)c21 | 99.9%
2 | CC(=O)Nc1ccc(-c2cc3ncnc(SCC(=O)O)c3s2)cc1 | 5%
3 | CN(c1ccccc1CNc1nc(Nc2ccc3c(c2)CC(=O)N3)ncc1C(F)(F)F)S(C)(=O)=O | 57%
4 | FC(F)(F)c1cc(Br)cc(Nc2nccc(-c3cnn4ncccc34)n2)c1 [GW810578] | 25%
5 | O=C1NCCc2[nH]c(-c3ccncc3)cc21 | 6%
6 | O=C(Nc1cccc(C(F)(F)F)c1)c1cccc(Oc2ccc3nccn3n2)c1 | 24%
7 | Cc1ccc(CC(=O)N2CCc3cc(-c4cn(C)c5ncnc(N)c45)ccc32)cc1 [GSK2634758] | 87%
8 | COC(=O)c1cccc(NC(=O)NC2CCN(c3ccnc(NCc4ccc(F)cc4)n3)CC2)c1 [GSK1379860] | 0%
9 | Cn1ccc2ncnc(Oc3ccc(NC(=O)Nc4ccnc(C(F)(F)F)c4)c(Cl)c3)c21 | 94%
10 | O=C(NOCC1CC1)c1cc(Br)c(F)c(F)c1Nc1ccc(I)cc1Cl | 2%
11 | COc1ccc(Nc2nccc(N3CCC(NC(=O)c4cccc(C#N)c4)C3)n2)cc1 (centres unmarked) [GSK1379730] | 0%
12 | COc1cccc(C2=C(Nc3cccc(Cl)c3)C(=O)NC2=O)c1 [SB-341556] | 9%
13 | Cc1n[nH]c2cc(Nc3ccnc(Nc4cccc(CN5CCOCC5)c4)n3)ccc12 [GW682569] | 0%
14 | C[C@@H]1CNc2c(sc3ccc4nc(-c5ccncc5)ccc4c23)C(=O)N1 | 14%
15 | C[C@@H]1CCN(C(=O)N2CCCC2)C[C@@H]1N(C)c1ncnc2[nH]ccc12 | 0%
16 | Cl.c1ccc(Oc2ccc(Nc3ccnc4cc(-c5ccc(CN6CCNCC6)o5)ccc34)cc2)nc1 [GW567142] | 54%
17 | COc1cc2c(Nc3ccc(NC(=O)c4ccccc4)cc3)ncnc2cc1OCCCN1CCOCC1 [GSK301329] | 77%
18 | c1ccc(Oc2ccc(Nc3ccnc4ccc(-c5ccccn5)cc34)cc2)cc1 [GW407034] | 0%
19 | COc1cc2ncn(-c3cc(OCC4CCCCC4)c(C(N)=O)s3)c2cc1OC [GSK204559] | 63%

Row | Structure (SMILES) | %Inh
20 | C[C@@H]1CNc2c(sc3ccc4nc(-c5ccc(O)cc5)ccc4c23)C(=O)N1 | 19%
21 | NC(=O)c1ccc(-c2cc3ncnc(SCC(=O)O)c3s2)cc1 | 0%
22 | CS(=O)(=O)Nc1ccc(-c2ccnc3[nH]ccc23)cc1 [GSK993273] | 0%
23 | N#Cc1cccc(C(=O)NC2CCN(c3ccnc(Nc4ccc(F)cc4)n3)C2)c1 (centres unmarked) [GSK1379708] | 0%
24 | CS(=O)(=O)c1cccc(CNc2nc(Nc3ccc4c(c3)[C@@H]3C[C@@H]4CNC3=O)ncc2C(F)(F)F)c1 | 81%
25 | COc1cc(Nc2nccc(N3CCC(NC(=O)c4cccc(C#N)c4)C3)n2)cc(OC)c1OC (centres unmarked) [GSK1379751] | 0%
26 | CN1CCN(CCCNc2nccc(-c3c(-c4ccc(F)cc4)nn4cc(C(N)=O)ccc34)n2)CC1 [GW622475] | 0%
27 | COc1cccc(OC)c1C(=O)Nc1cccc(-c2nn3ccccc3c2-c2ccnc(Nc3cccc(F)c3)n2)c1 [GSK361065] | 90%
28 | CCOC(=O)N1CCC(n2cnc(-c3ccc(F)cc3)c2-c2ccnc(N)n2)CC1 [SB-219952] | 100%
29 | COC(=O)Nc1nc2cc(Oc3ccc(NC(=O)Nc4cc(C(F)(F)F)ccc4Cl)cc3)ccc2[nH]1.Cl [GW697465] | 99.7%
30 | CS(=O)c1ccc(-c2coc3ccc(-c4n[nH]c(=O)o4)cc23)cc1 (centres unmarked) | 99.7%
31 | Cn1ccc2ncnc(Oc3ccc(NC(=O)Nc4cncc(C(F)(F)F)c4)c(Cl)c3)c21 | 99.2%
32 | Nc1nccc(-c2ccc3c(N)n[nH]c3c2)n1 [GSK1034945] | 0%
33 | NC(=O)Nc1sc(-c2ccc(F)cc2)cc1C(N)=O [GW789449] | 22%
34 | CN1CCN(CCNc2nc3cc(Oc4ccc(NC(=O)Nc5cc(C(F)(F)F)ccc5F)cc4)ccc3[nH]2)CC1.Cl.Cl [GW768504] | 95.2%
35 | Cl.Nc1n[nH]c2cc(-c3ccccn3)ccc12 [GSK2189892] | 0%
36 | CCn1c(-c2nonc2N)nc2cncc(CNC3CCNCC3)c21.Cl [SB-747651] | 0%
37 | Cn1ccc2ncnc(Oc3ccc(NC(=O)Nc4cccc(C(F)(F)F)c4)c(Cl)c3)c21 | 99.9%

These molecules were tested on LRRK2. Settings: concentration: 1 μM,replicates: in singlicate; n = 1.

Row | Structure (SMILES) | %Inh
38 | Cn1ccc2ncnc(Oc3ccc(NC(=O)Nc4cc(C(C)(C)C)on4)c(Cl)c3)c21 | 3%
39 | CC(=O)Nc1ccc(-c2cc3ncnc(SCC(=O)O)c3s2)cc1 | 0%
40 | CN(c1ccccc1CNc1nc(Nc2ccc3c(c2)CC(=O)N3)ncc1C(F)(F)F)S(C)(=O)=O | 20%
41 | FC(F)(F)c1cc(Br)cc(Nc2nccc(-c3cnn4ncccc34)n2)c1 [GW810578] | 58%
42 | O=C1NCCc2[nH]c(-c3ccncc3)cc21 | 31%
43 | O=C(Nc1cccc(C(F)(F)F)c1)c1cccc(Oc2ccc3nccn3n2)c1 | 0%
44 | Cc1ccc(CC(=O)N2CCc3cc(-c4cn(C)c5ncnc(N)c45)ccc32)cc1 [GSK2634758] | 0%
45 | COC(=O)c1cccc(NC(=O)NC2CCN(c3ccnc(NCc4ccc(F)cc4)n3)CC2)c1 [GSK1379860] | 8%
46 | Cn1ccc2ncnc(Oc3ccc(NC(=O)Nc4ccnc(C(F)(F)F)c4)c(Cl)c3)c21 | 0%
47 | O=C(NOCC1CC1)c1cc(Br)c(F)c(F)c1Nc1ccc(I)cc1Cl | 0%
48 | COc1ccc(Nc2nccc(N3CCC(NC(=O)c4cccc(C#N)c4)C3)n2)cc1 (centres unmarked) [GSK1379730] | 31%
49 | COc1cccc(C2=C(Nc3cccc(Cl)c3)C(=O)NC2=O)c1 [SB-341556] | 83%
50 | Cc1n[nH]c2cc(Nc3ccnc(Nc4cccc(CN5CCOCC5)c4)n3)ccc12 [GW682569] | 0%
51 | C[C@@H]1CNc2c(sc3ccc4nc(-c5ccncc5)ccc4c23)C(=O)N1 | 100%
52 | C[C@@H]1CCN(C(=O)N2CCCC2)C[C@@H]1N(C)c1ncnc2[nH]ccc12 | 0%
53 | Cl.c1ccc(Oc2ccc(Nc3ccnc4cc(-c5ccc(CN6CCNCC6)o5)ccc34)cc2)nc1 [GW567142] | 4%
54 | COc1cc2c(Nc3ccc(NC(=O)c4ccccc4)cc3)ncnc2cc1OCCCN1CCOCC1 [GSK301329] | 33%
55 | c1ccc(Oc2ccc(Nc3ccnc4ccc(-c5ccccn5)cc34)cc2)cc1 [GW407034] | 5%
56 | COc1cc2ncn(-c3cc(OCC4CCCCC4)c(C(N)=O)s3)c2cc1OC [GSK204559] | 20%

Row | Structure (SMILES) | %Inh
57 | C[C@@H]1CNc2c(sc3ccc4nc(-c5ccc(O)cc5)ccc4c23)C(=O)N1 | 93.5%
58 | NC(=O)c1ccc(-c2cc3ncnc(SCC(=O)O)c3s2)cc1 | 11%
59 | CS(=O)(=O)Nc1ccc(-c2ccnc3[nH]ccc23)cc1 [GSK993273] | 35%
60 | N#Cc1cccc(C(=O)NC2CCN(c3ccnc(Nc4ccc(F)cc4)n3)C2)c1 (centres unmarked) [GSK1379708] | 0%
61 | CS(=O)(=O)c1cccc(CNc2nc(Nc3ccc4c(c3)[C@@H]3C[C@@H]4CNC3=O)ncc2C(F)(F)F)c1 | 72%
62 | COc1cc(Nc2nccc(N3CCC(NC(=O)c4cccc(C#N)c4)C3)n2)cc(OC)c1OC (centres unmarked) [GSK1379751] | 0%
63 | CN1CCN(CCCNc2nccc(-c3c(-c4ccc(F)cc4)nn4cc(C(N)=O)ccc34)n2)CC1 [GW622475] | 2%
64 | COc1cccc(OC)c1C(=O)Nc1cccc(-c2nn3ccccc3c2-c2ccnc(Nc3cccc(F)c3)n2)c1 [GSK361065] | 0%
65 | CCOC(=O)N1CCC(n2cnc(-c3ccc(F)cc3)c2-c2ccnc(N)n2)CC1 [SB-219952] | 0%
66 | COC(=O)Nc1nc2cc(Oc3ccc(NC(=O)Nc4cc(C(F)(F)F)ccc4Cl)cc3)ccc2[nH]1.Cl [GW697465] | 11%
67 | CS(=O)c1ccc(-c2coc3ccc(-c4n[nH]c(=O)o4)cc23)cc1 (centres unmarked) | 13%
68 | Cn1ccc2ncnc(Oc3ccc(NC(=O)Nc4cncc(C(F)(F)F)c4)c(Cl)c3)c21 | 0%
69 | Nc1nccc(-c2ccc3c(N)n[nH]c3c2)n1 [GSK1034945] | 0%
70 | NC(=O)Nc1sc(-c2ccc(F)cc2)cc1C(N)=O [GW789449] | 0%
71 | CN1CCN(CCNc2nc3cc(Oc4ccc(NC(=O)Nc5cc(C(F)(F)F)ccc5F)cc4)ccc3[nH]2)CC1.Cl.Cl [GW768504] | 0%
72 | Cl.Nc1n[nH]c2cc(-c3ccccn3)ccc12 [GSK2189892] | 0%
73 | CCn1c(-c2nonc2N)nc2cncc(CNC3CCNCC3)c21.Cl [SB-747651] | 43%
74 | Cn1ccc2ncnc(Oc3ccc(NC(=O)Nc4cccc(C(F)(F)F)c4)c(Cl)c3)c21 | 0%
